Source: PubChem (several laboratories)
Only some compounds are listed: those with a hit (about 2.4% of all), similar ones and a draw of the others.
APOBEC3A inh: human APOBEC3A DNA deaminase inhibition | inhibition, % at 20 µM | recombinant A3A, FAM/TAMRA ssDNA deamination fluorescence | hit rate 0.41% among 330,000;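 active means at least 40% inhibition at 20 µM here, with at most 30% in a related deaminase screen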;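 further: plate controls were A3A with DMSO for no effect and wells lacking A3A enzyme for full effect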
Target sequence (P31941 whole entry, looked up): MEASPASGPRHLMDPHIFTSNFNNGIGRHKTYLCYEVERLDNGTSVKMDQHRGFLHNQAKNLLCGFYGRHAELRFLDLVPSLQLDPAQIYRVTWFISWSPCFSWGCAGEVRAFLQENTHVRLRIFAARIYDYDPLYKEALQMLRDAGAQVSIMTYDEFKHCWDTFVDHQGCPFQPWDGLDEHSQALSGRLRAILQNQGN
A3G deaminase: blocks human APOBEC3G single-stranded DNA deamination. inhibition, % at 20 µM. Q9HC16. hit rate 0.28% among 330,000. recombinant A3G, ssDNA deamination FAM/TAMRA fluorescence. AID 493012;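 active means inhibition of at least 40% at 20 µM, with no more than 30% in the related APOBEC3A deaminase screen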;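 further: plate controls were DMSO wells with A3G for no effect and wells lacking A3G enzyme for full effect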
Target sequence (Q9HC16 whole entry, looked up): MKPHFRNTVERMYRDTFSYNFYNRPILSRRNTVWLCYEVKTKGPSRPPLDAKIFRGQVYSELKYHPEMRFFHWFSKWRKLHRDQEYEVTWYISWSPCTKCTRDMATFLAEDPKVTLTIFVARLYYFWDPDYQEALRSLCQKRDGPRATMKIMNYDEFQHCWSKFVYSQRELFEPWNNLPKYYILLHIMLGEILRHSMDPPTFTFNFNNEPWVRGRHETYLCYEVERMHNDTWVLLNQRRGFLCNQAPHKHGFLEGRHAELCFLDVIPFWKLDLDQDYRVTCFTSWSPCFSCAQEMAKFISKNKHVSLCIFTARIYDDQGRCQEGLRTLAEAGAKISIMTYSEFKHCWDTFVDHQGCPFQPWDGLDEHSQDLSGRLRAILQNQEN
ADAM17 inh: ADAM17 inhibition, QFRET primary screen | P78536 | recombinant ADAM17, EDANS/DABCYL FRET peptide cleavage | inhibition, % at 6.95 µM | hit rate 0.83% among 370,000 | AID 720648;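 active means inhibition above the mean of compounds lying between control limits plus 3 SD, set per campaign, cut at about 8.5% in these data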;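 further: 0% = DMSO-only wells as the low control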
CendR NRP1 mod: NRP-1/CendR interaction modulation | O14786 | FAM-RPARPAR peptide binding to NRP-1, fluorescence polarization | inhibition, % at 25 µM | hit rate 0.85% among 360,000 | AID 602438;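 active means inhibition or corrected inhibition above about 18%, plus a signal ratio from 0.5 to 1.5, limit read from the data, passing the limit was not always enough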
ADAM10 inh: inhibitors of human ADAM10; O14672; recombinant ADAM10, EDANS/DABCYL FRET peptide cleavage, 3 h; inhibition, % at 7 µM; hit rate 0.62% among 370,000; AID 720582;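 active means inhibition above a per-campaign cutoff equal to the mean of compounds falling between control-based bounds plus 3 SD, cut at about 20% in these data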;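 further: 0% = DMSO wells while the 100% control is not disclosed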
ADAM10 ctr: inhibits human ADAM10 in ADAM17 exosite counter-screen. shares compounds with ADAM17 inh. recombinant ADAM10, EDANS/DABCYL FRET peptide cleavage, 3 h. inhibition, % at 6.95 µM. hit rate 47% among 2,900. AID 743256;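 active means mean inhibition over the triplicate runs exceeds the activity threshold set in the earlier primary screen, cut at about 20% in these data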;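 further: 0% = DMSO wells and 100% = marimastat wells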
ADAM17 confirm: human ADAM17 inhibition, confirmation. AID 743257. recombinant ADAM17, EDANS/DABCYL QFRET peptide cleavage. inhibition, % at 6.95 µM. shares compounds with ADAM17 inh. hit rate 65% among 2,900;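 active means mean inhibition across replicates above the hit cutoff set in the primary screen, cut at about 8.5% in these data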;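 further: 0% = DMSO wells and 100% = marimastat wells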
* marks the source's active call; other numbers are inactive results.

`CC(=O)OCC(=O)[C@@]12OC3(CCCC3)O[C@@H]1C[C@H]1[C@@H]3CCC4=CC(=O)C=C[C@]4(C)[C@@]3(F)[C@@H](O)C[C@@]12C` gave APOBEC3A inh -2, A3G deaminase -2, ADAM17 inh 8.7*, CendR NRP1 mod 1, ADAM10 inh 19, ADAM10 ctr 8 and ADAM17 confirm 6.
`Cc1ccc(NC2=C(Cl)C(=O)OC2OC(=O)c2ccc(C)cc2)cc1` (centres undefined) gave APOBEC3A inh -4, A3G deaminase -8, ADAM17 inh 9.0*, CendR NRP1 mod -2, ADAM10 inh 2, ADAM10 ctr 17 and ADAM17 confirm 12*.
For CCN1C(=O)/C(=C/C=C2/SCCN2C)SC1=S the results were APOBEC3A inh 1, A3G deaminase -1, ADAM17 inh -3, CendR NRP1 mod -214 and ADAM10 inh -8.
Screening OC(c1ccccc1)(c1nc(-c2ccc3ccccc3c2)cs1)C(F)(F)F (centres undefined) returned ADAM17 inh 8, CendR NRP1 mod -7 and ADAM10 inh 7.
`COc1cc2c(cc1NC(=O)Nc1ccc(C)cc1)oc1ccccc12` gave APOBEC3A inh 1, A3G deaminase -3, ADAM17 inh -10, CendR NRP1 mod 4 and ADAM10 inh -24.
`CN=C1S/C(=C/c2cc(C)n(Cc3ccccc3)c2C)C(=O)N1C` gave ADAM17 inh 0 and ADAM10 inh 1.
For CCOC(=O)C1=CCN(S(=O)(=O)c2ccc(C)cc2)C1c1cccs1 (centres undefined) the results were ADAM17 inh 11*, CendR NRP1 mod -7, ADAM10 inh 17, ADAM10 ctr 6 and ADAM17 confirm 7.
O=C(CC1SC(=Nc2ccccc2)N(CCc2ccccn2)C1=O)Nc1ccc(F)cc1 (centres undefined) was read as APOBEC3A inh -6, A3G deaminase -7, ADAM17 inh 0, CendR NRP1 mod -7 and ADAM10 inh 7.
Screening COC(=O)C(CCCCN1C(=O)C2C3C=CC(C3)C2C1=O)N1C(=O)C2C3C=CC(C3)C2C1=O (centres undefined) returned APOBEC3A inh 1, A3G deaminase -2, ADAM17 inh -5, CendR NRP1 mod 1 and ADAM10 inh 0.
For CC(=O)Nc1ccc(NC(=O)C(C)OC(=O)c2ccc3c(c2)OCCO3)cc1 (centres undefined) the results were APOBEC3A inh 1, A3G deaminase -4, ADAM17 inh -3, CendR NRP1 mod -4 and ADAM10 inh 2.
Screening O=C1NC2(CCCC2)N=C1c1ccc(Cl)cc1 returned APOBEC3A inh 2, A3G deaminase -2, ADAM17 inh 9.6*, CendR NRP1 mod -1, ADAM10 inh 15, ADAM10 ctr 12 and ADAM17 confirm 5.
For COn1c(-c2ccccc2)nc2ncccc21 the results were APOBEC3A inh 1, A3G deaminase -7, ADAM17 inh -19, CendR NRP1 mod -4 and ADAM10 inh -32.
COC(=O)[C@]12C[C@H](CC(=O)N3CCOCC3)C(=O)N(Cc3ccco3)C1=C[C@H](C1CCCC1)O[C@@H]2C was read as ADAM17 inh -8 and ADAM10 inh 0.
`C#CCNC(=O)C[C@@H]1C(=O)N2CCCC3=C2[C@@]1(C(=O)OC)CCCC3` gave ADAM17 inh -2 and ADAM10 inh -2.
`COc1cccc(OC)c1C(=O)Nc1cccc(-c2nc3ccccc3[nH]2)c1` gave APOBEC3A inh -1, A3G deaminase -3, ADAM17 inh 8.7*, CendR NRP1 mod 10, ADAM10 inh 5, ADAM10 ctr -10 and ADAM17 confirm -3.
O=C(Nc1ccc(Cl)c(Cl)c1)C1CCCN(c2nnc(-n3cccc3)s2)C1 (centres undefined) was read as ADAM17 inh 11*, ADAM10 inh 16, ADAM10 ctr 30* and ADAM17 confirm 15*.
Cc1cccc(O)c1C was read as APOBEC3A inh 3, A3G deaminase 4, ADAM17 inh -1, CendR NRP1 mod -19 and ADAM10 inh -13.
Screening COc1ccc(NC(=O)CCCOc2ccc(C)cc2)cc1S(=O)(=O)N1CCCCC1 returned ADAM17 inh 0, CendR NRP1 mod 0 and ADAM10 inh 5.
`O=C(Nc1ccc(Br)cc1)c1ccc(F)c(S(=O)(=O)NCc2cccs2)c1` gave APOBEC3A inh 4, A3G deaminase 0, ADAM17 inh 9.3*, CendR NRP1 mod -1, ADAM10 inh 20*, ADAM10 ctr 25* and ADAM17 confirm 16*.
Screening O=C(Cc1ccc(S(=O)(=O)N2CCCCC2)s1)Nc1ccc(F)c(F)c1 returned APOBEC3A inh 1, A3G deaminase -6, ADAM17 inh 10.0*, CendR NRP1 mod -11, ADAM10 inh 20, ADAM10 ctr 36* and ADAM17 confirm 13*.
`O=C(c1ccccc1F)N1CCN(S(=O)(=O)c2ccc(S(=O)(=O)N3CCCCC3)cc2)CC1` gave APOBEC3A inh -2, A3G deaminase -5, ADAM17 inh 8.8*, CendR NRP1 mod -2, ADAM10 inh 7, ADAM10 ctr -13 and ADAM17 confirm -4.
For COc1ccc(Br)cc1/C=C/C(=O)Nc1c(C)cccc1C the results were APOBEC3A inh -2, A3G deaminase -7, ADAM17 inh 9.8*, CendR NRP1 mod 2, ADAM10 inh -7, ADAM10 ctr -16 and ADAM17 confirm -1.
CC1(C)CC(=O)C=C(Nc2ccccc2NC(=O)c2cc(F)ccc2F)C1 was read as ADAM17 inh -6 and ADAM10 inh -9.
For Cc1cc(C)cc(NC(=O)c2cccn2-c2ncc(C(F)(F)F)cc2Cl)c1 the results were APOBEC3A inh 4, A3G deaminase 4, ADAM17 inh 17*, CendR NRP1 mod 3, ADAM10 inh 19, ADAM10 ctr 9 and ADAM17 confirm 5.
`O=C(O)CCCC[n+]1ccccc1` gave ADAM17 inh 2 and ADAM10 inh -14.
CCOc1ccc(NC(=O)COC(=O)c2cc(S(=O)(=O)N3CCCC3)ccc2C)cc1 was read as APOBEC3A inh 24, A3G deaminase 4, ADAM17 inh 9.4*, CendR NRP1 mod 10, ADAM10 inh 5, ADAM10 ctr 16 and ADAM17 confirm 7.
`Oc1ccc(C[C@H]2CNC(=S)N2CC2CCCN2C[C@H](Cc2ccc(O)cc2)N2C[C@H](Cc3ccccc3)N(CC3CCCCCC3)C2=S)cc1` (some centres undefined) gave ADAM17 inh 10.0*, CendR NRP1 mod 4, ADAM10 inh 14, ADAM10 ctr 43* and ADAM17 confirm 23*.
